Data taken from PubChem BioAssay (Tox21).
“And” between values parts separate entries of the source, which are not always exact repeats. Equal values may be shown once. Inconclusive results are not listed. Entries that show only a call come without a potency. Unmarked numbers belong to inactive results. The source made the active and inactive calls. The call rests on the fitted dose curve; in most records, active means well fitted cell-killing curve with a large enough effect in the repeat runs; inconclusive means weak or mixed curves, or effect the other way; inactive means no such curve, though single readings can be large or run the other way.
Potency means the concentration at half of the fitted maximal effect.

Test: qHTS assay to identify small molecule antagonists of the glucocorticoid receptor (GR) signaling pathway - cell viability counter screen (AID 720693); further: nearly all actives have a fitted effect of over 55% in size
Conditions: GR-bla HeLa viability, CellTiter-Glo luminescence, 18 h, with 5 nM dexamethasone present; series mostly up to 58.5 µM; viability change, negative = cytotoxic: at the top concentration
Excerpt: National Center for Advancing Translational Sciences [NCATS]
NIH Chemical Genomics Center [NCGC]
U.S. Environmental Protection Agency [EPA]
National Institutes of Environmental Health Sciences [NIEHS]
National Toxicology Program [NTP]
U.S. Food and Drug Administration [FDA]
The Glucocorticoid receptor (GR) is one of the members of the nuclear receptor family of ligand-dependent transcription factors. GR plays a critical role in carbohydrate, protein and lipid metabolisms and programmed cell death. CellSensor GR-bla HeLa cell line (Invitrogen) contains a beta-lactamase reporter gene under the control of the glucocorticoid response element stably integrated into HeLa cells, a cervical cancer cell line that expresses glucocorticoid receptor. The activation of the reporter gene under culture conditions can be detected by fluorescence intensity. This cell line has been used to screen the Tox21 10K compound library and to identify the compounds that inhibit the GR signaling. The cytotoxicity of the Tox21 compound library against the GR-bla HeLa cell line was tested in parallel by measuring the cell viability using CellTiter-Glo assay in the same wells.
Tox21 Assay Protocol Summary:
The GR-bla HeLa cells were dispensed at 1500 cells/5 ul/well in 1536-well black wall/clear bottom plates using a Multidrop Combi (ThermoFisher Scientific, Waltham, MA) dispenser. After the assay plates were incubated at a 37 C/5% CO2 incubator for 4 hours, 23 nL of compounds dissolved in DMSO, positive controls or DMSO only was transferred to the assay plate by a pintool station (Kalypsys, San Diego, CA), followed by addition of 1 uL of dexamethasone (5 nM, final concentration in the well). The plates were incubated at 37 C for 18 hours. After 1 uL of LiveBLAzerTM B/G FRET substrate was added using a Flying Reagent Dispenser (Aurora Discovery, San Diego, CA), the plates were incubated at room temperature (RT) for 2 hours, and fluorescence intensity was measured by an Envision plate reader (PerkinElmer, Shelton, CT). After measurement of bla assay, 3 ul CellTiter-Glo (Promega, Madison, WI) was added to measure the cytotoxicity and the plates were then incubated at RT for 30 min. The luminescence was measured using a ViewLux (Perkin Elmer) plate reader.
With c1ccncc1 the Potency was “inactive”. For COC(=O)c1ccccc1, the Potency was “inactive”. With Cc1c(C(N)=O)cc([N+](=O)[O-])cc1[N+](=O)[O-] the Potency was “inactive”. In the case of CCCCNS(=O)(=O)c1ccccc1, the Potency is reported as “inactive”. For CC(C)CC(C)(O)C#CC(C)(O)CC(C)C (stereo not given), the Potency was “inactive”. With Nc1ccc(Cl)cc1Cl the Potency was “inactive”. In the case of O=C(c1ccccc1)c1ccc(O)cc1O, the Potency is reported as “inactive”. In the case of Cc1cccc(C(=O)O)c1, the Potency is reported as “inactive”. With C[Si](C)(C)O[Si](C)(C)C the Potency was “inactive”. With O=C(/C=C/c1ccccc1)OCc1ccccc1 the Potency was “inactive”. In the case of CCC(C)CO (stereo not given), the Potency is reported as “inactive”. With O=C(c1ccc(OCCN2CCCCC2)cc1)c1c(-c2ccc(O)cc2)sc2cc(O)ccc12 the Potency was 23.9 µM (active). In the case of C#C[C@]1(O)CC[C@H]2[C@@H]3CCc4cc(OC)ccc4[C@H]3CC[C@@]21C, the Potency is reported as “inactive”. With Brc1cc(Oc2cc(Br)c(Br)c(Br)c2Br)c(Br)c(Br)c1Br the Potency was “inactive”. In the case of CC(C(=O)O)c1cccc(C(=O)c2ccccc2)c1 (stereo not given), the Potency is reported as “inactive”. With CCOCCOCCO the Potency was “inactive”. In the case of Cc1ccc2c(n1)Oc1ccc(C(C)C(=O)OCC(=O)N(C)C)cc1C2 (stereo not given), the Potency is reported as “inactive”. In the case of Cc1cccc(N(C)C(=S)Oc2ccc3ccccc3c2)c1, the Potency is reported as “inactive”. For CCCCC/C=C/C=C/C=O, the “viability change, negative = cytotoxic” value was -0.0045%. In the case of S=C(NC1CCCCC1)NC1CCCCC1, the Potency is reported as “inactive”. In the case of COc1ccc(OC)c(C(O)CNC(=O)CN)c1 (stereo not given), the Potency is reported as “inactive”. For CC(C)OB(OC(C)C)OC(C)C, the Potency was “inactive”. With O=C1c2cccc(O)c2C(=O)c2c(O)cccc21 the Potency was “inactive”. In the case of CN1C(C(=O)Nc2ccccn2)=C(O)c2ccccc2S1(=O)=O, the “viability change, negative = cytotoxic” value is reported as -5.5% [at 78.9 µM]. In the case of OC1CCCCCCCCCCC1, the Potency is reported as “inactive”. With OC(CCl)CCl the Potency was “inactive”. With CC(=O)C1(C)CC2=C(CCCC2(C)C)CC1C (stereo not given) the Potency was “inactive”. With CCCCC(CC)COP(=O)(OCC(CC)CCCC)OCC(CC)CCCC (stereo not given) the Potency was “inactive”. For Cc1[nH]c(=O)c(C#N)cc1-c1ccncc1, the “viability change, negative = cytotoxic” value was 18.3%. In the case of CCC(C)c1ccccc1O (stereo not given), the Potency is reported as “inactive”. For O=CCc1ccccc1, the Potency was “inactive”. For O=C(/C=C/C=C/c1ccc2c(c1)OCO2)N1CCCCC1, the Potency was “inactive”. With O=C(Nc1ccc(Cl)cc1)Nc1ccc(Cl)c(Cl)c1 the Potency was 4.77 µM (active) and 7.73 µM (active) and 6.92 µM (active). With COc1ccccc1/C=C/C=O the Potency was “inactive”. With c1ccc2cc(Nc3ccc(Nc4ccc5ccccc5c4)cc3)ccc2c1 the Potency was “inactive”. With CCC(C)(O)CCCC(C)C (stereo not given) the Potency was “inactive”. For CN(C)CCC=C1c2ccccc2CCc2ccccc21, the Potency was “inactive”. With Cc1ccc(C)c(O)c1C the Potency was “inactive”. For CNCCCC12CCC(c3ccccc31)c1ccccc12, the “viability change, negative = cytotoxic” value was -1.58%. For CCCCC(CC)COCC1CO1 (stereo not given), the “viability change, negative = cytotoxic” value was 19.6%.
